The results in this text go back to PubChem BioAssay (Tox21).

The structures appear in SMILES notation. Values without a mark were called inactive. Results filed as inconclusive are left out. The source made the active and inactive calls. Unless noted, the call rests on the fitted dose curve; in most records, active means well fitted curve in the direction sought with a large enough effect in the repeat runs; inconclusive means weak or mixed curves; inactive means no such curve, though single readings can be large; an effect the other way counts as inactive or inconclusive.

Test [1] in a line: qHTS assay to identify small molecule antagonists of the progesterone receptor (PR) signaling pathway - cell viability counter screen (AID 1346798). Further: nearly all actives have a fitted effect of over 50% in size. Further: potency means the concentration at half of the fitted maximal effect. Put shortly:
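Measures cytotoxicity in parallel with the PR antagonist reporter read: HEK293T PR-UAS-bla cells get compound and R5020 for 16 hr, and remaining viable cells are quantified by CellTiter-Glo luminescence.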
For orientation: qHTS replaces the single test concentration by a dilution series.

The nature of test [2]: qHTS assay to identify small molecule agonists of the progesterone receptor (PR) signaling pathway - cell viability counter screen (AID 1346799; calls by dose curve; further: nearly all actives have a fitted effect of over 45% in size; further: potency means the concentration at half of the fitted maximal effect). Put shortly:
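Using the same plates as the PR reporter screen, HEK293T PR-UAS-bla cells received compounds for 16 hr at 37C and were then lysed with CellTiter-Glo; luminescence was read 30 min later at room temperature.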

Test [3] is described as follows: qHTS assay to identify small molecule antagonists of the TGF-beta/Smad signaling pathway - cell viability counter screen (AID 1346824). Further: nearly all actives have a fitted effect of over 50% in size. Further: potency means the concentration at half of the fitted maximal effect. The gist of the method: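 SBE-bla HEK 293T cells were plated overnight at 37 C, then given compounds in DMSO plus TGF-beta1 (added as 0.25 ng/mL solution) for 5 hr. After the bla read, CellTiter-Glo was added to the same wells and luminescence read after 30 min at room temperature.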

Test [4] is described as follows: qHTS assay to identify small molecule agonists of the TGF-beta/Smad signaling pathway - cell viability counter screen (AID 1346829). Further: nearly all actives have a fitted effect of over 45% in size. Further: potency means the concentration at half of the fitted maximal effect. The gist of the method: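 In parallel with the Smad reporter read, viability of HEK 293T cells stably carrying SBE-bla is quantified by ATP luminescence following 5 hr compound treatment.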
Test [5] is described as follows: qHTS assay to identify small molecule agonists of the TGF-beta/Smad signaling pathway (AID 1346859; active means well fitted activation curve with a large enough effect in the signal ratio in the repeat runs, not every such curve was filed as active; the % refers to the signal ratio; further: potency means the concentration at half of the fitted maximal effect; on activation: series mostly up to about 77 µM; on the % scale 0 is the no-effect control and ±100 the full control effect). Put shortly:
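Beta-lactamase reporter activity downstream of Smad binding elements was measured in stably transfected HEK 293T cells; compounds were incubated for 5 hr, substrate for 2 hr at room temperature.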

Test [6] deals with Thyrotropin-releasing hormone receptor (Homo sapiens) (UniProt P34981). Description: qHTS assay to identify small molecule antagonists of the thyrotropin-releasing hormone receptor (TRHR) signaling pathway (AID 1346877; active means well fitted inhibition curve with a large enough effect in the repeat runs, not every such curve was filed as active; further: potency means the concentration at half of the fitted maximal effect). Put shortly: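 TRHR-expressing HEK293 cells loaded with calcium dye for 2 h at 37 C; compounds pre-incubated 5 min at room temperature before TRH challenge at 1 nM final. Intracellular calcium fluorescence read kinetically for 3 min; 15 concentrations in triplicate.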

Test [7] can be described thus: Human pregnane X receptor (PXR) small molecule agonists, qHTS cell viability counter screen (AID 1346977). Further: nearly all actives have a fitted effect of over 50% in size. Further: potency means the concentration at half of the fitted maximal effect. The gist of the method: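 After a 5hr pre-incubation, PXR-Luc HepG2 cells received compounds plus positive control in DMSO and were kept 24hr at 37C. Cell viability was quantified by fluorescence from CellTiter-Fluor added for the final hour.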
Test [8] in a line: Caspase-3/7 induction in HepG2 cells by small molecules, qHTS assay (AID 1346978). Further: nearly all actives have a fitted effect of over 15% in size. Further: potency means the concentration at half of the fitted maximal effect. Put shortly:
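Wild-type HepG2 cells (2,000/well) were settled 5 h at 37 C, 5% CO2, then exposed to compounds in DMSO for 17 h. Caspase-3/7 activity was read by luminescence 30 min after adding Caspase-Glo 3/7 reagent at room temperature.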

Test [9] is described as follows: Caspase-3/7 induction in CHO-K1 cells by small molecules, qHTS cell viability counter screen (AID 1346979). Further: nearly all actives have a fitted effect of over 35% in size. Further: potency means the concentration at half of the fitted maximal effect. Put shortly:
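Multiplexed with Caspase-Glo 3/7 in CHO-K1 cells, this counter screen added CellTiter-Fluor after 16hr of compound exposure and recorded fluorescence 1hr later.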

Test [10] in a line: Caspase-3/7 induction in CHO-K1 cells by small molecules, qHTS assay (AID 1346980). Further: on the % scale 0 is the no-effect control and ±100 the full control effect; nearly all actives have a fitted effect of over 15% in size. The gist of the method: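 Wild-type cells were seeded at 1,500 per well and settled 5 hr at 37 C, 5% CO2, then exposed to DMSO-dissolved compounds for 17 hr. Caspase-Glo 3/7 reagent was added, and luminescence was read after 30min at room temperature.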
The nature of test [11]: Caspase-3/7 induction in HepG2 cells by small molecules, qHTS cell viability counter screen (AID 1346981). Further: nearly all actives have a fitted effect of over 30% in size. Further: potency means the concentration at half of the fitted maximal effect. The gist of the method: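 Wild-type HepG2 cells, 2,000/well, settled 5 hr at 37 C, 5% CO2 before compound addition. Viability read by CellTiter-Fluor fluorescence, reagent added after 16 hr compound exposure, then 1 hr at 37C, in the same wells as the caspase read.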

The target of test [12] is Nuclear receptor subfamily 1 group I member 2 (Homo sapiens) (UniProt O75469). Description: Human pregnane X receptor (PXR) small molecule agonists, qHTS assay (AID 1346982). Further: nearly all actives have a fitted effect of over 35% in size. Further: potency means the concentration at half of the fitted maximal effect. On activation: on the % scale 0 is the no-effect control and ±100 the full control effect. Put shortly: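 PXR-Luc HepG2 reporter cells (CYP3A4-driven luciferase) in 5% charcoal-stripped FBS medium, plated 5 h before compound addition, then treated 24 h at 37C. Luciferase read by ONE-Glo luminescence after 30 min at room temperature.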

Test [13] deals with Cytochrome P450 2C19 (Homo sapiens) (UniProt P33261). Nature of the test: Cytochrome P450 Family 2 Subfamily C Member 19 (CYP2C19) small molecule antagonists: luciferase reporter qHTS assay (AID 1671197). Further: nearly all actives have a fitted effect of over 65% in size. Further: potency means the concentration at half of the fitted maximal effect. Put shortly: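 Compounds were tested on CYP2C19 activity via proluciferin conversion to luciferin. The 37C, 1 h reaction followed NADPH addition; detection reagent stopped it.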
Background: Reporter assays use an easily measured gene product as a stand-in for the process of interest.

For test [14], the target named is Thyrotropin-releasing hormone receptor (Homo sapiens) (UniProt P34981). Description: qHTS assay to identify small molecule agonists of the thyrotropin-releasing hormone receptor (TRHR) signaling pathway (AID 1346891; calls by dose curve; further: potency means the concentration at half of the fitted maximal effect; on activation: series mostly up to about 58 µM; on the % scale 0 is the no-effect control and ±100 the full control effect). Put shortly:
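Overnight-plated (18 h, 37 °C, 5% CO2) TRHR-Hek293 cells; 2 h calcium dye at 37 °C; compound in DMSO; 3-min kinetic fluorescence read.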

The target of test [15] is Cytochrome P450 2D6 (Homo sapiens) (UniProt P10635). Description: Cytochrome P450 Family 2 Subfamily D Member 6 (CYP2D6) small molecule antagonists: luciferase reporter qHTS assay (AID 1671196). Further: nearly all actives have a fitted effect of over 50% in size. Further: potency means the concentration at half of the fitted maximal effect. The gist of the method: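 Cell-free P450-Glo system: CYP2D6 with proluciferin substrate was pre-incubated with compound for 10 min, then reacted with NADPH regeneration for 1 h at room temperature. Luciferin product was detected after 20 min, and data were reported as relative luminescence units.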

The target in test [16] is Progesterone receptor (Homo sapiens) (UniProt P06401). Nature of the test: qHTS assay to identify small molecule antagonists of the progesterone receptor (PR) signaling pathway (AID 1346795; active means well fitted inhibition curve with a large enough effect in the signal ratio in the repeat runs, not every such curve was filed as active; the % refers to the signal ratio; further: potency means the concentration at half of the fitted maximal effect). The gist of the method:
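Screening used a GripTite HEK293T line with PR-responsive UAS-beta-lactamase. Cells were challenged with compound in the presence of 1 nM R5020 final for 16 hr at 37C; B/G FRET substrate, 2 hr room temperature, fluorescence.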

The target of test [17] is Nuclear receptor subfamily 1 group I member 2 (Rattus norvegicus) (UniProt Q9R1A7). Description: Rat pregnane X receptor (rPXR) activation by small molecules, qHTS assay (AID 1346983). Further: nearly all actives have a fitted effect of over 20% in size. Further: potency means the concentration at half of the fitted maximal effect. On max activation: on the % scale 0 is the no-effect control and ±100 the full control effect. To be noted: rPXR luciferase reporter cells, One-Glo luminescence, 24 h; max activation: stronger effect = higher value. Put shortly:
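Cell-based rPXR luciferase reporter assay, 2,000 cells per well, rested 5hr at 37 C before compound addition in DMSO, then 24 hr at 37 C. One-Glo reagent was added and luminescence read after 30 min at room temperature.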

In test [18] the target is Nuclear receptor subfamily 1 group I member 2 (Homo sapiens) (UniProt O75469). Nature of the test: CYP3A4 induction through human pregnane X receptor (PXR) by small molecules, qHTS assay (AID 1346984). Further: on the % scale 0 is the no-effect control and ±100 the full control effect; nearly all actives have a fitted effect of over 40% in size. Put shortly:
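DPX-2 HepG2 cells carrying a PXR response element and CYP3A4-promoter luciferase construct, treated with compounds 24 hr at 37C. Then P450-Glo CYP3A4 Luciferin-IPA substrate (3uM final) for 3 hr at 37C, One-Glo added, luminescence read.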

The target is the same in test [19]. Description: Human pregnane X receptor (PXR) activation by small molecules, qHTS assay (AID 1346985). Further: on the % scale 0 is the no-effect control and ±100 the full control effect; nearly all actives have a fitted effect of over 40% in size. Put shortly: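 DPX-2 cells (HepG2 co-transfected with a PXR response element and a CYP3A4-promoter luciferase construct) were seeded at 2,000 per well, rested 5 hr at 37C, then exposed to DMSO-dissolved compounds for 24 hr. Activation was read as luciferase luminescence.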

Thyrotropin-releasing hormone receptor (Homo sapiens), sequence (P34981 whole entry, looked up): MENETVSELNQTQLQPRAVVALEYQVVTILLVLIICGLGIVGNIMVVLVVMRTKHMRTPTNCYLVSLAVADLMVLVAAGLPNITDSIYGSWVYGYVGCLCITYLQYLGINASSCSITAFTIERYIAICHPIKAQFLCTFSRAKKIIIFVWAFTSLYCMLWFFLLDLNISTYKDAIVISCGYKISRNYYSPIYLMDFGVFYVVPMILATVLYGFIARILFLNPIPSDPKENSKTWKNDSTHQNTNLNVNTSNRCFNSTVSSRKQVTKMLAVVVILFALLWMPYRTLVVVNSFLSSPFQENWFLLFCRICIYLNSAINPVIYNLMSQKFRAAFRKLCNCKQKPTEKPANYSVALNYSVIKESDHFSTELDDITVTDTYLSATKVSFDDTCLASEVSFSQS
Progesterone receptor (Homo sapiens), sequence (P06401 whole entry, looked up): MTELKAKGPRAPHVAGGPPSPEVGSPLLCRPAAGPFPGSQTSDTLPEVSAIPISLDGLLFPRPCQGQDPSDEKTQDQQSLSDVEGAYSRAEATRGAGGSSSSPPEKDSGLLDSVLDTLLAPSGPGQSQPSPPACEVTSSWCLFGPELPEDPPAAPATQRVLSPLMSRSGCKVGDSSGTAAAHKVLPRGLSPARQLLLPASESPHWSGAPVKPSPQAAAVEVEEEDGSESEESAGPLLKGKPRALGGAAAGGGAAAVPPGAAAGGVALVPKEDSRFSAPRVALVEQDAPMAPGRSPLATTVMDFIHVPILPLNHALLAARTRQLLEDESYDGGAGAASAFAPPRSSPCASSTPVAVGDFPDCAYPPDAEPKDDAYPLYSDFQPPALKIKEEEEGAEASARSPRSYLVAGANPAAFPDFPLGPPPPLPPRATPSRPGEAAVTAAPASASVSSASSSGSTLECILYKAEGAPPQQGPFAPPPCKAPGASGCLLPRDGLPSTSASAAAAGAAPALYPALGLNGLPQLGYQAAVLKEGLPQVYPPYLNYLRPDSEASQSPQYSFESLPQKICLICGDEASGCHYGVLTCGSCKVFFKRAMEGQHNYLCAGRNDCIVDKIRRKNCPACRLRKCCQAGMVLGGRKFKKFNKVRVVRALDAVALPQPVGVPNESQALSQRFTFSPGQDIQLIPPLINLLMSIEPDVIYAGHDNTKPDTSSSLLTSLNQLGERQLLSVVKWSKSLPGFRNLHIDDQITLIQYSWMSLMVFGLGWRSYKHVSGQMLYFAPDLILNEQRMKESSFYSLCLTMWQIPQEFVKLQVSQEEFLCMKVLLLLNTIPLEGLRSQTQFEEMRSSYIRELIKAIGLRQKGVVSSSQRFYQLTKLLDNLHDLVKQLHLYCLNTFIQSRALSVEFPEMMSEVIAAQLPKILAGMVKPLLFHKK
Cytochrome P450 2C19 (Homo sapiens), sequence (P33261 whole entry, looked up): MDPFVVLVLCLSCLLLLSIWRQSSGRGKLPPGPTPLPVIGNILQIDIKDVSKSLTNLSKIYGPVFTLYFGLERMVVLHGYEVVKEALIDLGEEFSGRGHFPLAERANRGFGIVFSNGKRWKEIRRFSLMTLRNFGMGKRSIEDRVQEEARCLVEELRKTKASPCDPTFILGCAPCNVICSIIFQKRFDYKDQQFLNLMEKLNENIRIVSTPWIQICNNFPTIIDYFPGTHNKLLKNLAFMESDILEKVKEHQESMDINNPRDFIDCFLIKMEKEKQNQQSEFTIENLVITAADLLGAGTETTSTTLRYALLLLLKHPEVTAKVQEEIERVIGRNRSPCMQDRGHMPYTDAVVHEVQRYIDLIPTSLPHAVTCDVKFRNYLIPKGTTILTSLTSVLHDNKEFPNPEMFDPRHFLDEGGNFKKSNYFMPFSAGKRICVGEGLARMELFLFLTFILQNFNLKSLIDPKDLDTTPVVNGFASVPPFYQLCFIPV
Nuclear receptor subfamily 1 group I member 2 (Homo sapiens), sequence (O75469 whole entry, looked up): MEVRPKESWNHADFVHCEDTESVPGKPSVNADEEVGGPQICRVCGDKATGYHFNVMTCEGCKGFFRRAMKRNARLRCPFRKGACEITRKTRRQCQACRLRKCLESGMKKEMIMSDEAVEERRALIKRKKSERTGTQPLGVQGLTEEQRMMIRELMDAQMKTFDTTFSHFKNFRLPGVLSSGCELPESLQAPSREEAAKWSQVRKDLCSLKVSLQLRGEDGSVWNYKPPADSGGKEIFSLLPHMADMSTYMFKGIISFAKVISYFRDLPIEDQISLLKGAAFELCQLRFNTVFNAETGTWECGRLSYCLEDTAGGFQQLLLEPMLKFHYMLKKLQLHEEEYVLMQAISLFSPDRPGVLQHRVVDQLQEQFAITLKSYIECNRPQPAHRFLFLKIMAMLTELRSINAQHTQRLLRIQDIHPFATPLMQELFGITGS
Cytochrome P450 2D6 (Homo sapiens), sequence (P10635 whole entry, looked up): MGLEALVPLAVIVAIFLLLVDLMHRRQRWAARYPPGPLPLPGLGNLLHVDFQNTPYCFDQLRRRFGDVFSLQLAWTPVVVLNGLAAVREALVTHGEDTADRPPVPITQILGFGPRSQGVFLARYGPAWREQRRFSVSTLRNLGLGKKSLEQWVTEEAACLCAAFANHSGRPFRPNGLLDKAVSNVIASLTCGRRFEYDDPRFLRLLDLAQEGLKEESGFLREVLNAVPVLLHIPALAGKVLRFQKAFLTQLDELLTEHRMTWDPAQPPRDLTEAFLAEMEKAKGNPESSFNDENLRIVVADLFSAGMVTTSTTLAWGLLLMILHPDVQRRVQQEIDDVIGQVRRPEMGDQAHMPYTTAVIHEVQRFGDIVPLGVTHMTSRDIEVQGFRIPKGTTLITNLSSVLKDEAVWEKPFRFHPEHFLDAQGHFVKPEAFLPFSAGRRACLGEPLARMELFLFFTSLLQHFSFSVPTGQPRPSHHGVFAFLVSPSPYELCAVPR
Nuclear receptor subfamily 1 group I member 2 (Rattus norvegicus), sequence (Q9R1A7 whole entry, looked up): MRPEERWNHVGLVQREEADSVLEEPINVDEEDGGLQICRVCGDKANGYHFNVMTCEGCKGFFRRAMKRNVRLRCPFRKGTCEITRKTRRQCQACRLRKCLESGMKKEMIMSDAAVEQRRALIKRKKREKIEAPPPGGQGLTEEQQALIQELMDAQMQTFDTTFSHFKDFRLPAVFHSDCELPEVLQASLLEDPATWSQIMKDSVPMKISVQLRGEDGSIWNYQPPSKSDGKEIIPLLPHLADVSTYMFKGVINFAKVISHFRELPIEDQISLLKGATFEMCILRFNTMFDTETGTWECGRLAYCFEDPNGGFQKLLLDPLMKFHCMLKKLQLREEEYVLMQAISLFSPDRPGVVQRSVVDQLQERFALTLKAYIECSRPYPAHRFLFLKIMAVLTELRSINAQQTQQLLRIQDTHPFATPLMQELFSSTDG

Regarding `Cc1ccc(O)cn1`, the Potency result in [1], in test [2], in [3], in test [4], in test [5] and in test [6] was “inactive” each time. In addition, the Potency entry in test [7], in test [8], in test [9], in [10], in [11] and in test [12] was “inactive” throughout. In addition, in [13], the Potency result was “inactive”.

Consider `C1CC(COCC2CO2)CCC1COCC1CO1` (configuration not stated), for which the Potency entry in [1], in test [2], in [3], in [4], in test [14] and in test [7] was “inactive” in each case. The Potency result in [8], in [10], in test [11] and in test [15] was “inactive” in each case.

As for `CCCCCCCCCCCCN(CCO)CCO`, the Potency in test [16] is 60.9 µM (active); in test [7] it was 48.4 µM (active); in test [8] it was 30.5 µM (active); in [9], 43.1 µM (active); in test [11], 68.3 µM (active); in [12], 15.3 µM (active). In addition, the Potency in [15] is 11.2 µM (active); in test [13] it was 25.1 µM (active). Also, the Potency entry in [3], in test [5], in test [6] and in test [14] was “inactive” in each case.

Turning to `CCOC(=O)C1=C(C)NC(C)=C(C(=O)OCC)C1c1ccccc1/C=C/C(=O)OC(C)(C)C`, the Potency was 26.6 µM (active) in test [16]; 23.9 µM (active) in test [5]; 33.5 µM (active) in [9]; 1.33 µM (active) in test [12]; 3.55 µM (active) in test [17]; 4.9 µM (active) in test [13]. Besides, the Potency entry in test [3], in test [4], in [6], in test [14] and in test [18] was “inactive” in each case.

Take `COCC(=O)O[C@]1(CCN(C)CCCc2nc3ccccc3[nH]2)CCc2cc(F)ccc2[C@@H]1C(C)C`: the Potency was 26.6 µM (active) in test [16]; 26.6 µM (active) in test [1]; 21.1 µM (active) in test [2]; 23.7 µM (active) in test [7]; 26.6 µM (active) in test [8]; 29.8 µM (active) in test [9]. The values for the Potency in test [11] and in test [12] were 29.8 µM (active) and 1.68 µM (active), respectively. In addition, the Potency result in [5], in test [6], in test [14], in test [18] and in [19] was “inactive” each time. The max activation in [17] is -19.6%.

As to `CCCOc1sc(C(=O)N2CCC(c3cc(CN)ccc3F)CC2)c(C)c1Br`, the Potency in test [1] was 25 µM (active); in test [2], 19.9 µM (active); in [3], 50.4 µM (active); in test [4], 44.9 µM (active); in test [6], 27.6 µM (active); in [14] it was 31.8 µM (active). For the same molecule, the Potency in test [7] was 28.1 µM (active); in test [8] it was 44.5 µM (active); in [9], 22.3 µM (active); in test [11] it was 49.9 µM (active); in test [15], 18.3 µM (active); in [13], 3.66 µM (active). The Potency entry in [12] was “inactive”.

As for `CC=O`, the Potency in test [1] was 32 µM (active); in [2], 45.3 µM (active); in test [3], 25.7 µM (active); in [4] it was 28.8 µM (active); in test [7], 5.7 µM (active); in [9] it was 4.03 µM (active). The results for the Potency in [12] and in test [15] were 4.53 µM (active) and 8.34 µM (active), respectively. Also, in test [11], the Potency entry was “inactive”.
